Data from PubChem BioAssay (NCI).
About 83,000 compounds went through this panel and 20% of them were active in at least one assay; those are over-represented in the sample as a whole.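 96-well plates, one dose, 48 hours. Percent growth reported; active if below 10.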 Values without a mark were called inactive. Activity calls are given as the source filed them.

System: ACHN renal
Assay: NCI-60 one-dose screen, 48 h (100 = growth as untreated, 0 = no growth, -100 = all killed)
Settings: 10 µM unless noted

Q: Which growth does the source give for O=C(NCCCCCCNC(=O)c1c2c(nc3ccccc13)-c1cccnc1SC2)c1c2c(nc3ccccc13)-c1cccnc1SC2 here?
A: Its growth is 65.8%.

Q: How did the growth turn out when COc1cc(/C=N/n2cnc3oc(-c4ccccc4)cc3c2=N)cc(CN2CCCC2)c1O was run?
A: Its growth is 75.9%.

Q: Which growth does the source give for C#C[C@]1(O)CC[C@H]2[C@@H]3CC=C4c5sc(Nc6cccc(Cl)n6)nc5CC[C@]4(C)[C@H]3CC[C@@]21C here?
A: The growth was 16.4%.

System: CAKI-1 renal
Assay: as above
Settings: 10 µM

Q: For C#C[C@]1(O)CC[C@H]2[C@@H]3CC=C4c5sc(Nc6cccc(C)n6)nc5CC[C@]4(C)[C@H]3CC[C@@]21C, which growth is on record?
A: Its growth is 2.65% (active).

Q: With Clc1ccc(-c2csc(N/N=C/c3nc4ccccc4n3C3CC3)n2)cc1 as the molecule, how does the growth read?
A: The growth was 89.7%.

Q: How did the growth turn out when O=C(NNc1nc2cc(F)c(F)cc2n2cccc12)c1ccncn1 was run?
A: The growth was 17.2%.

Q: Which growth does the source give for CCn1c2ccc(/C=N/NS(=O)(=O)CCN(C)C)cc2c2cc(/C=N/NS(=O)(=O)CCN(C)C)ccc21 here?
A: Its growth is 82.1%.

Q: Which growth does the source give for COc1ccc(-c2nnc(/N=C3/C(=O)Nc4ccc(Br)cc43)o2)cc1 here?
A: The growth was 88.8%.

Q: Which growth does the source give for O=C(CCCCCCN1CC(=O)N2[C@@H](c3ccc(Cl)c(F)c3)c3[nH]c4ccccc4c3C[C@H]2C1=O)NO here?
A: Its growth is 70.8%.

Q: O=C(N/N=C\c1ccc(Cl)cc1)c1ccc2nc(-c3ccc(Br)cc3)[nH]c2c1 was tested. Which growth did it give?
A: The growth was -17.8% (active).

Q: With O=C1CSC(=O)N1Cc1cc2ccccc2nc1Cl as the molecule, how does the growth read?
A: Its growth is 86.1%.

Q: How did the growth turn out when CCCCSc1nnc(-c2ccc(-c3ccc(Cl)cc3)nc2C)o1 was run?
A: Its growth is 95.4%.

Q: COc1ccc(/C=N\NC(=O)c2ccc3nc(-c4ccc(Br)cc4)[nH]c3c2)cc1 was tested. Which growth did it give?
A: Its growth is 35%.
